SMILES strings stand for the structures.

Experiment [1] deals with T1, Serine/threonine-protein kinase Nek9 (Homo sapiens) (UniProt Q8TD19).
T1 sequence (whole entry): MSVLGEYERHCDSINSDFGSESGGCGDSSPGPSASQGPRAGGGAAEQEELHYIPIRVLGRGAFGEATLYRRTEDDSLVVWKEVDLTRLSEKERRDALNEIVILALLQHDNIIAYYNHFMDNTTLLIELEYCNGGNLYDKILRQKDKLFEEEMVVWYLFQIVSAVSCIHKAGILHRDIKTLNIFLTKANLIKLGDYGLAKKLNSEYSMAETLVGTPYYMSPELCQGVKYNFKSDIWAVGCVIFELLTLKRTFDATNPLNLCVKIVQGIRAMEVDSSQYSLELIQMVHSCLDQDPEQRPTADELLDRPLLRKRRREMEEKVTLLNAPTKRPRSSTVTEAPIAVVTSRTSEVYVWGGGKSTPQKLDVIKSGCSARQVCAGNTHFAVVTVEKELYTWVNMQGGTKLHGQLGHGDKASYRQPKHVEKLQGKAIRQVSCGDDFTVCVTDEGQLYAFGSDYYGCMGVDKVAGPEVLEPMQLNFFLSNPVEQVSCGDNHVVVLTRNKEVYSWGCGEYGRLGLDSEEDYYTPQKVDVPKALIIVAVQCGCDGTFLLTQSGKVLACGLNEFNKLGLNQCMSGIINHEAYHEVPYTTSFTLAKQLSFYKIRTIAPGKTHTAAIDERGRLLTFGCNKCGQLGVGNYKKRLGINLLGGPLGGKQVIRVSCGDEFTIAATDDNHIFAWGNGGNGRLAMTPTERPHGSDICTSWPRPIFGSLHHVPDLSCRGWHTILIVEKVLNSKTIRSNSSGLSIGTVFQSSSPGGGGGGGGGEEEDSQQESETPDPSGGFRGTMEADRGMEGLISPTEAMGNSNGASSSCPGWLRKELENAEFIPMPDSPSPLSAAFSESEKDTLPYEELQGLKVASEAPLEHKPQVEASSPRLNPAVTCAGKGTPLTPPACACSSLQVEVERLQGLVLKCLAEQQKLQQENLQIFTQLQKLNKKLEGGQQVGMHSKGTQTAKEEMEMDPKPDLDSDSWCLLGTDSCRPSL
The conditions noted are these: at 1 µM.

The target in experiment [2] is Serine/threonine-protein kinase PLK1 (Homo sapiens) (UniProt P53350). The conditions noted are these: at 0.1 µM.
For experiment [3] the target is unchanged. The conditions noted are these: at 1 µM.
Experiment [4] addresses T2, Dual specificity protein kinase TTK (Homo sapiens) (UniProt P33981).
T2 sequence (whole entry): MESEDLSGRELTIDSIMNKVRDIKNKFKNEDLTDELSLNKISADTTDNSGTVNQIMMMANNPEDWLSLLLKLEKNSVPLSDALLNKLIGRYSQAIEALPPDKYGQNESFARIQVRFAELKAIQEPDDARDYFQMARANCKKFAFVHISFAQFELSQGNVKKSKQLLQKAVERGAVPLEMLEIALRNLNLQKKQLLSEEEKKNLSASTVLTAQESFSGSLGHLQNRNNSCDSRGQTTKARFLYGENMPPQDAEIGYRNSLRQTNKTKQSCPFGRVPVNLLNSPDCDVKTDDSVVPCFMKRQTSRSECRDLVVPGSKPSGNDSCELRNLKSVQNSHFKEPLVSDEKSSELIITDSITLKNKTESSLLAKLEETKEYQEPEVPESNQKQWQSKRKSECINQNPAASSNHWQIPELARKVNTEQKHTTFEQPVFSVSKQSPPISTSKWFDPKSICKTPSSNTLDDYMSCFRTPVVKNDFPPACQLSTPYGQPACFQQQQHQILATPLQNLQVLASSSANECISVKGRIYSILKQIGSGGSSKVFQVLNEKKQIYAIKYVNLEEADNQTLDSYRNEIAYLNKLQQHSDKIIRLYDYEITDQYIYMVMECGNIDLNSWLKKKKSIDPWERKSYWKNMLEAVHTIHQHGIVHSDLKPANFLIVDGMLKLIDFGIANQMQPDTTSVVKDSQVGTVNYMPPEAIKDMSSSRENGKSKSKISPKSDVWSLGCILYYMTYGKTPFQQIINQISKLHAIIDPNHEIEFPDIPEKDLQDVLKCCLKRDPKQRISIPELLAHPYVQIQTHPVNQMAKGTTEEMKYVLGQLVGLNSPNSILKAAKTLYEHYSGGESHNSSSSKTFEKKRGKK
The conditions noted are these: at 0.1 µM.

The test system of experiment [5] is T3, Receptor-type tyrosine-protein kinase FLT3 (Homo sapiens), P36888 [D835Y].
T3 sequence (whole entry): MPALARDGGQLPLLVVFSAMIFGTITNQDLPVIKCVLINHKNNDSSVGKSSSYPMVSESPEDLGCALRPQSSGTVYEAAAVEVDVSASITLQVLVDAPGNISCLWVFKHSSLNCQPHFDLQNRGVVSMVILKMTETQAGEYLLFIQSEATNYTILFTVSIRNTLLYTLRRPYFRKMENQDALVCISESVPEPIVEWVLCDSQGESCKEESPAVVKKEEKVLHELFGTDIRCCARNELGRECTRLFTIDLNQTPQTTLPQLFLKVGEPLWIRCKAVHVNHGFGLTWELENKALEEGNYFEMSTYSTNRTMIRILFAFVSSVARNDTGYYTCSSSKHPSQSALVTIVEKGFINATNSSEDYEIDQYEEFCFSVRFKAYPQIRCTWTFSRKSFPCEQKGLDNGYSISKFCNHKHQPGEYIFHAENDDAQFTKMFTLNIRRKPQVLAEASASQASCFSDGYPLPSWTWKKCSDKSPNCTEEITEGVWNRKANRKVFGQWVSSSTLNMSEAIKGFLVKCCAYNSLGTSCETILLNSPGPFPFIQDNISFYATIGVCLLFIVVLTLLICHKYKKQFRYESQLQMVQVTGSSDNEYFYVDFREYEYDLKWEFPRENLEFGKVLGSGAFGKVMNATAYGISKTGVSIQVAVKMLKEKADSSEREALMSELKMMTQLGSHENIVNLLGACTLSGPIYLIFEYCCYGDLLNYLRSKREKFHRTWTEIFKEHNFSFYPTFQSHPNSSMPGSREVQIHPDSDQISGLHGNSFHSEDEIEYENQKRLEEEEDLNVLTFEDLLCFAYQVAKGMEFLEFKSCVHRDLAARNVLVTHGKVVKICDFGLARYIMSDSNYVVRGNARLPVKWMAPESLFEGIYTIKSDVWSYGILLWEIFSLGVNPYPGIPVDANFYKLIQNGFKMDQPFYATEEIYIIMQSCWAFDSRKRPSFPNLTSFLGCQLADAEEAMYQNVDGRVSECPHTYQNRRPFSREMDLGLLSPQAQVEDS
The conditions noted are these: at 1 µM.

Experiment [6] addresses Macrophage colony-stimulating factor 1 receptor (Homo sapiens) (UniProt P07333). The conditions noted are these: at 0.1 µM.
The target is the same in experiment [7]. The conditions noted are these: at 1 µM.
In experiment [8] the target is Tyrosine-protein kinase Fyn (Homo sapiens) (UniProt P06241). The conditions noted are these: at 0.1 µM.
For experiment [9] the target is unchanged. The conditions noted are these: at 1 µM.
Experiment [10] concerns the target Tyrosine-protein kinase HCK (Homo sapiens) (UniProt P08631). The conditions noted are these: at 0.1 µM.
For experiment [11] the target is unchanged. The conditions noted are these: at 1 µM.
The target of experiment [12] is Insulin-like growth factor 1 receptor (Homo sapiens) (UniProt P08069). The conditions noted are these: at 0.1 µM.
The target is the same in experiment [13]. The conditions noted are these: at 1 µM.
In experiment [14] the target is Insulin receptor (Homo sapiens) (UniProt P06213). The conditions noted are these: at 0.1 µM.
Experiment [15] has the same target. The conditions noted are these: at 1 µM.
For experiment [16], the target named is Insulin receptor-related protein (Homo sapiens) (UniProt P14616). The conditions noted are these: at 0.1 µM.
The target is the same in experiment [17]. The conditions noted are these: at 1 µM.
Experiment [18] deals with T4, Tyrosine-protein kinase ITK/TSK (Homo sapiens) (UniProt Q08881).
T4 sequence (whole entry): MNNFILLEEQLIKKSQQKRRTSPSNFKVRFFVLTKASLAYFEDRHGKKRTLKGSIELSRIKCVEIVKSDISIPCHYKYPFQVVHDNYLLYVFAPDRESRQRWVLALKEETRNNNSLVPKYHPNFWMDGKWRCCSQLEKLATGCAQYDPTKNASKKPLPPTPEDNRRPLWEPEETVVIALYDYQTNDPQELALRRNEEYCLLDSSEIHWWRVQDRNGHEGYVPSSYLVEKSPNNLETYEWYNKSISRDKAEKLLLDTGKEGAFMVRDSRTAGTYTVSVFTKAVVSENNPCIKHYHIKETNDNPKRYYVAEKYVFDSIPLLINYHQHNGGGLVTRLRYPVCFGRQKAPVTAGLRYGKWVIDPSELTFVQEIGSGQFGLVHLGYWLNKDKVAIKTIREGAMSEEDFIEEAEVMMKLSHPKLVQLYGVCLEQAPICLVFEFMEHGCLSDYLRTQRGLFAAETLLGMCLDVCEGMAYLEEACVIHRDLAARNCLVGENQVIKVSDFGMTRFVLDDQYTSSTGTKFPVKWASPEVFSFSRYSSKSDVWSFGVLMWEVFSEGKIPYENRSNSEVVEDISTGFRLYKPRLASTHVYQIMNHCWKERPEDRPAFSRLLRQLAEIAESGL
The conditions noted are these: at 0.1 µM.

Experiment [19] addresses Vascular endothelial growth factor receptor 3 (Homo sapiens) (UniProt P35916). The conditions noted are these: at 0.1 µM.
For experiment [20] the target is unchanged. The conditions noted are these: at 1 µM.

Sequence of Insulin receptor (Homo sapiens) (P06213 28-758 limits assumed): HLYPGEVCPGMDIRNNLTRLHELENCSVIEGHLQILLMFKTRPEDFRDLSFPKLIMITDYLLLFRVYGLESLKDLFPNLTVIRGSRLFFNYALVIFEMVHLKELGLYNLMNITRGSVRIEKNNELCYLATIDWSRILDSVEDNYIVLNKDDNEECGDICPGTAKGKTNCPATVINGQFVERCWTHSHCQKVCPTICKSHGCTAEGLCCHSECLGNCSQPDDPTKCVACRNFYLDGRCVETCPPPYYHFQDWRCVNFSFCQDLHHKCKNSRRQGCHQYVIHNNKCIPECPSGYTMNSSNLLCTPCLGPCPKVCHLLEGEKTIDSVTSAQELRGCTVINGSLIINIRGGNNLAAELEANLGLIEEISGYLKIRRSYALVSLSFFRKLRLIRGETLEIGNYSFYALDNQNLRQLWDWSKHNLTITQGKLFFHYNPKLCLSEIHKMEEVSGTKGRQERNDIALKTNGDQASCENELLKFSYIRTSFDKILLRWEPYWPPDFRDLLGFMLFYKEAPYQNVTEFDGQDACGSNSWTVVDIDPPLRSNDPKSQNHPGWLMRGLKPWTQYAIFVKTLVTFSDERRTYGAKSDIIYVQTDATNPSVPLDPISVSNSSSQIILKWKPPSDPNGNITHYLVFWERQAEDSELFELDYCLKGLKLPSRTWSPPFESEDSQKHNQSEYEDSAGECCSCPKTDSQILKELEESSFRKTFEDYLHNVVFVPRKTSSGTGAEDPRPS
Sequence of Insulin receptor (Homo sapiens) (P06213 763-1382 limits assumed): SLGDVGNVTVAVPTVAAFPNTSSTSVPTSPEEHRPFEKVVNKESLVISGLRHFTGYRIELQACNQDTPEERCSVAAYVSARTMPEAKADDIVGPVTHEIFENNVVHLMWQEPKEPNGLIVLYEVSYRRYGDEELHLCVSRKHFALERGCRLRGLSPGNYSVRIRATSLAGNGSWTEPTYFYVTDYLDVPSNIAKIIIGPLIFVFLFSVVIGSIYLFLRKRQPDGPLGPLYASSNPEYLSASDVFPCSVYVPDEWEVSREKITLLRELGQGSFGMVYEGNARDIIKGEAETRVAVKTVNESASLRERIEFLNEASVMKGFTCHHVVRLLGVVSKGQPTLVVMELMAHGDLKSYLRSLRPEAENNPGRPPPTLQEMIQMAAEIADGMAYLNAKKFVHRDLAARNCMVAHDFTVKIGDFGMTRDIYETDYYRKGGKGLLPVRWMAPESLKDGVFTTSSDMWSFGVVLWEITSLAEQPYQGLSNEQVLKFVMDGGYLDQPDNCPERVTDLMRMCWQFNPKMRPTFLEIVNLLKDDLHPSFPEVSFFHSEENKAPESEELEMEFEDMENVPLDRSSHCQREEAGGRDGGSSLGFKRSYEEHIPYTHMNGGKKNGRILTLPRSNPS
Sequence of Tyrosine-protein kinase HCK (Homo sapiens) (P08631 2-526 limits assumed): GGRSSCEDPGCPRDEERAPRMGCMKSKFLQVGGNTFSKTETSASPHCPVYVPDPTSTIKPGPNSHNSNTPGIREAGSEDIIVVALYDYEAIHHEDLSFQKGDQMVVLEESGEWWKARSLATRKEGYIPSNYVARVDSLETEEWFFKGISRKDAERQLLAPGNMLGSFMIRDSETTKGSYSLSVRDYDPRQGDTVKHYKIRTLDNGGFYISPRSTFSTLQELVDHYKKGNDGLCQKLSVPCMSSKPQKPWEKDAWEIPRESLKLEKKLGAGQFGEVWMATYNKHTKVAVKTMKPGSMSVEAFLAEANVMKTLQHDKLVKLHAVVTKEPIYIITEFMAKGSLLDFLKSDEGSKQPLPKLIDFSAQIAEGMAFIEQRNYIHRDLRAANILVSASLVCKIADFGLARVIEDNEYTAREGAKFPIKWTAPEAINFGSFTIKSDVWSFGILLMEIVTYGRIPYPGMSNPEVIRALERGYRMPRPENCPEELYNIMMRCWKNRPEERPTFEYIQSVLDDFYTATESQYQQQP
Sequence of Insulin receptor-related protein (Homo sapiens) (P14616 27-742 limits assumed): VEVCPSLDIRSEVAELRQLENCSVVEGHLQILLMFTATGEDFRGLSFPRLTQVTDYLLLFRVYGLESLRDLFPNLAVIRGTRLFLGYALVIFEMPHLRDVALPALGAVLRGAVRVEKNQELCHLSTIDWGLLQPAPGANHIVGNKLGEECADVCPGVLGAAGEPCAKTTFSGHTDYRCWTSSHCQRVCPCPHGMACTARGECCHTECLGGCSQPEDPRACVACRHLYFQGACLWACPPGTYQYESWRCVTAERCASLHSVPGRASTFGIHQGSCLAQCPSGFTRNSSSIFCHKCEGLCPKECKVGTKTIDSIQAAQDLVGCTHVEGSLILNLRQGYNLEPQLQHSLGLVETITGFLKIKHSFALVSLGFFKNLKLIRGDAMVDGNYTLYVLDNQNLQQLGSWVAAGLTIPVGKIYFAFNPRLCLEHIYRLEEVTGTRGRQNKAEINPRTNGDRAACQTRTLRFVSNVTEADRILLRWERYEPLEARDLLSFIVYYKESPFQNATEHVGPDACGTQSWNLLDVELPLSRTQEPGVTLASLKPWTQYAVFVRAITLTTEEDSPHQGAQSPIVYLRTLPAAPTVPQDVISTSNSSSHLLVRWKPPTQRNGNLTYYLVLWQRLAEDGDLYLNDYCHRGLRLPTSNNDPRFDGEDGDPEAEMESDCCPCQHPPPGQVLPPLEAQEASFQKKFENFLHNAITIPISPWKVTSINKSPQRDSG
Sequence of Insulin receptor-related protein (Homo sapiens) (P14616 747-1297 limits assumed): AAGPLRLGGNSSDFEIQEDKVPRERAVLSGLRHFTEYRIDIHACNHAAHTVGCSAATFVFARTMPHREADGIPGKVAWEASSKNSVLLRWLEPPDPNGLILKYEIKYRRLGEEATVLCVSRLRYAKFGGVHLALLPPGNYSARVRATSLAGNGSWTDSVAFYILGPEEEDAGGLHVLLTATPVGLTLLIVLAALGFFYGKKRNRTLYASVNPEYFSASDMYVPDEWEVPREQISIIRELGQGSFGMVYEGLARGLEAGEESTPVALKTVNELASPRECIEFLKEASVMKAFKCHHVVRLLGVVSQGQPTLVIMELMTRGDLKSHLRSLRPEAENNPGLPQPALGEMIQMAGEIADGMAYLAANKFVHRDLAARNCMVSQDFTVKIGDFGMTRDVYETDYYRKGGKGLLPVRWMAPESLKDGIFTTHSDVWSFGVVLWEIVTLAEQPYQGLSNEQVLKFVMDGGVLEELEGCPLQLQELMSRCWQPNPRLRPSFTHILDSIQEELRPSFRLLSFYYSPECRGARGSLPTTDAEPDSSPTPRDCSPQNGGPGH
Sequence of Tyrosine-protein kinase Fyn (Homo sapiens) (P06241 2-537 limits assumed): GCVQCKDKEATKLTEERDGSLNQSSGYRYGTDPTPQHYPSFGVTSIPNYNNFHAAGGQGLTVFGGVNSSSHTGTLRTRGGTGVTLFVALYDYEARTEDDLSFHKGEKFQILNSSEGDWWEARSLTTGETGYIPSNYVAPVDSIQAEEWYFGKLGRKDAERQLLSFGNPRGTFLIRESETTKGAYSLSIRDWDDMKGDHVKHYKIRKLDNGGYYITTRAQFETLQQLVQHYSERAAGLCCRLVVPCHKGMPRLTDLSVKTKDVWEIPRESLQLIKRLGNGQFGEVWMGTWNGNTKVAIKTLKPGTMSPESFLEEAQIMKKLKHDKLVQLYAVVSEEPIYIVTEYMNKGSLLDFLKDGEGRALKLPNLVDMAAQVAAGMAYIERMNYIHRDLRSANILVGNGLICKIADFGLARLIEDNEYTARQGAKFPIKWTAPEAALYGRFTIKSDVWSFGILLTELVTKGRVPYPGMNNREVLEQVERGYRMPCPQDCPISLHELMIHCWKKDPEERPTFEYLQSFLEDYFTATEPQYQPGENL
Sequence of Macrophage colony-stimulating factor 1 receptor (Homo sapiens) (P07333 whole entry): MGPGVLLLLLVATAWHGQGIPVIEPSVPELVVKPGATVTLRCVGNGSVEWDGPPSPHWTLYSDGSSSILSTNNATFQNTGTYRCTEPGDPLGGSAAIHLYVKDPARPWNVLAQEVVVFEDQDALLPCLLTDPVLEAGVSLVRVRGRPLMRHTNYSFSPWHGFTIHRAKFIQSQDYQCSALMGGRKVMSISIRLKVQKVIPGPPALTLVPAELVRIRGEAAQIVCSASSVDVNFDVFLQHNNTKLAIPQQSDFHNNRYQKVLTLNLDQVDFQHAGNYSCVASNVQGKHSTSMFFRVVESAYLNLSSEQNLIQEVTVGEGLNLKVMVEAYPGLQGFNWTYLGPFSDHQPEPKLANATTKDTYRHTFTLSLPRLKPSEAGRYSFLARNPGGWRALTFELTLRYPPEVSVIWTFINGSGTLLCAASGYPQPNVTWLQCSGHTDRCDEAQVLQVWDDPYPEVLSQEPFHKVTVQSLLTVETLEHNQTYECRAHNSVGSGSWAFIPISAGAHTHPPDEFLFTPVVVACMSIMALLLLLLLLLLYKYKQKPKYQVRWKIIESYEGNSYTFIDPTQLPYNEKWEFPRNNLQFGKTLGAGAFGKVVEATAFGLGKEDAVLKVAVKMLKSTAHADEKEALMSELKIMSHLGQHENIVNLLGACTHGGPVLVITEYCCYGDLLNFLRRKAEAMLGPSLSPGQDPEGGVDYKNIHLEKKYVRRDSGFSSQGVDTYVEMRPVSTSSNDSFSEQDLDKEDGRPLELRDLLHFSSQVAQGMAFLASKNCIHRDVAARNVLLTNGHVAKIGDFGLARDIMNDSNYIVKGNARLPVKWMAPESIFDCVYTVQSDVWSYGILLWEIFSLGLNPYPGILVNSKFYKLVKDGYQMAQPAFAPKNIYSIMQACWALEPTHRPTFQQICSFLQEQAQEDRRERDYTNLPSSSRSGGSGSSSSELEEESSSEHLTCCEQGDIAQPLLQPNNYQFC

On to `COc1cc(C)c(N(C)C(=O)CN(C)C)cc1Nc1nc(Nc2cccc(F)c2C(N)=O)c2cc[nH]c2n1`, for which the inhibition was 3.64% in experiment [1]; 2.25% in experiment [2]; 2.83% in experiment [3]; 4.16% in [4]; 2.97% in experiment [5]; -0.28% in experiment [6]. Besides, the inhibition in experiment [7] is 4.04%; in experiment [8], -3.95%; in experiment [9], -2.41%; in experiment [10], 2.52%; in experiment [11], 4.78%; in experiment [12] it was 31.2%. The inhibition was 81.6% in experiment [13]; 52.5% in experiment [14]; 107% in experiment [15]; 5.09% in experiment [16]; 17.1% in experiment [17]; -2.44% in experiment [18].

`C[C@@H](Oc1cc(-n2cnc3ccc(OCC4CCN(C)CC4)cc32)sc1C(N)=O)c1ccccc1Cl`: the inhibition in experiment [1] stood at 89.7%; in experiment [4] it was 93.6%; in experiment [5], 11.7%; in experiment [19], 5.35%; in experiment [20], 23.9%; in [6], 4.53%. The inhibition in experiment [7] was 17.9%; in [8], 4.31%; in [9], 15.3%; in experiment [10], 8.11%; in experiment [11], 29.6%; in experiment [12], 6.33%. Further, the inhibition amounted to 7.27% in [13]; 6.64% in experiment [14]; 8.87% in experiment [15]; 2.3% in experiment [16]; 3.31% in experiment [17]; 2.76% in [18].

For `CN(C)CCCNc1nccc(-c2c(-c3ccc(F)cc3)nn3cc(C(F)(F)F)ccc23)n1`, the inhibition is 0.61% in [1]; 2.56% in experiment [2]; 2.23% in [3]; 2.37% in experiment [4]; 2.47% in experiment [5]; -6.61% in experiment [20]. Besides, the inhibition was 2.1% in experiment [6]; 2.47% in experiment [7]; -2.36% in [8]; 0.28% in experiment [9]; 3.12% in experiment [10]; 7.89% in [11]. Moreover, the inhibition in [12] is -7.12%; in experiment [13], -5.52%; in [14], 0.53%; in [15], -0.49%; in experiment [16], 2.55%; in [17], 0.73%. In addition, the inhibition in experiment [18] was -2.44%.

`Cc1ccc(NC(=O)c2ccoc2)cc1-c1ccc(C(=O)NCC2CC2)cc1`: the inhibition in experiment [1] is 4.64%; in experiment [2] it was 2.06%; in [3] it was -0.9%; in [4], 4.04%; in experiment [5], 5.74%; in [19] it was 0.17%. The inhibition in experiment [20] is 6.22%; in experiment [6] it was -2.68%; in experiment [7] it was 2.71%; in experiment [8], 0.65%; in [9], 1.16%; in experiment [10], 4.54%. Moreover, the inhibition is 5.55% in experiment [11]; 2.46% in experiment [12]; 1.25% in experiment [13]; 1.81% in experiment [14]; 3.42% in [15]; 0.32% in experiment [16]. In addition, the inhibition is 0.32% in experiment [17] and -0.83% in [18].

For orientation: inhibition means the relative decrease from the control value, in per cent.

(Values after ChEMBL document CHEMBL1961873, “Compounds: GSK PKIS; Assays: Nanosyn kinase panel” (2012).)
